Molecules are shown by their SMILES. This is part of a sample that, as a whole, favours compounds with a hit. Of some 83,000 tested, about 20% had one in any assay.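 Cell lines were cultured in 96-well plates, exposed to a single compound concentration, and assessed for percent growth 48 hours later.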 A number with no mark means an inactive call. Calls of active or inactive are those of the source. Rule for the calls: active = growth percent below 10; inactive = the rest.

For twelve compounds, growth results are on record in PubChem BioAssay (NCI).

What all share (test): NCI-60 one-dose screen, 48 h (100 = growth as untreated, 0 = no growth, -100 = all killed)
Common to all, as to conditions: 10 µM unless noted

Test [1] deals with NCI-H23 lung.
The subject of test [2] is NCI-H226 lung.
Test [3] deals with NCI-H322M lung.
Test [4] deals with HOP-62 NSCLC.
The subject of test [5] is NCI-H460 lung.
For test [6], the system named is HOP-92 NSCLC.
Test [7] relates to NCI-H522 lung.
Test [8] concerns A549/ATCC NSCLC.
Test [9] has as its system 786-0 renal.
In test [10] the test system is COLO 205 colon.

Consider `CCOC(=O)N[C@H]1CCc2c(Br)c(OC)c(OC)c(OC)c2-c2ccc(SC)c(=O)cc21`, for which the growth in test [1] is 31.2%; in [2], 10.3%; in [3], 35.3%; in test [4] it was 34.9%; in test [5] it was -7.92% (active); in [6], -4.54% (active). Moreover, the growth is 13.2% in test [7], 20.9% in test [8], 9.3% (active) in [9] and 5.51% (active) in test [10].
As to `C[C@]12C[C@@H](CO)[C@H](O)C[C@@H]1CC[C@@H]1[C@@H]2CC[C@]2(C)[C@@H](O)CC[C@@H]12`, the growth in [1] is 102%; in [2], 102%; in test [3], 91.1%; in test [4], 107%; in test [5], 106%; in test [6], 87.3%. Moreover, the growth in [7] was 77.7%; in [8], 99.7%; in [9] it was 102%; in [10], 108%.
In the case of `CC[S][Hg][Cl]`, the growth was 102% in [1]; 113% in [2]; 101% in test [3]; 119% in test [4]; 110% in test [5]; 113% in test [6]. Also, the growth in test [7] was -46.7% (active); in test [8], 98.8%; in [9] it was 109%; in test [10], 124%.
Turning to `CC1=C(CCCNS(C)(=O)=O)C2=C(C)C3(CC3)[C@@](C)(O)C(=O)C2=C1`, the growth in test [1] is -35.1% (active); in test [2], -44% (active); in test [3], -3.8% (active); in [4], -20.5% (active); in test [5], 1% (active); in test [6], -25.7% (active). For the same compound, the growth in test [7] was 6.89% (active); in test [8] it was 2.7% (active); in test [9], -17.6% (active); in test [10] it was -61% (active).
Turning to `COC(=O)[C@H](Cc1ccccc1)NC(=O)c1csc([C@@H](C[C@H](C(C)C)N(C)C(=O)[C@@H](NC(=O)[C@H]2CCCN2C)C2CC2)OC(C)=O)n1`, the growth is 35.9% in [1]; 58% in [2]; 50.3% in [3]; 34.9% in test [4]; 4.53% (active) in test [5]; 8.6% (active) in test [6]. Further, the growth was 0.953% (active) in test [7], 23.2% in test [8], 31.6% in test [9] and -26.7% (active) in test [10].
Consider `CC(=O)[O][Hg][O]C(C)=O`, for which the growth in test [1] is 98.4%; in test [2] it was 118%; in test [3], 89.6%; in test [4], 100%; in test [5], 101%; in test [6], 142%. The growth is -73.9% (active) in test [7], 103% in test [8], 103% in test [9] and 88.5% in [10].
Turning to `CCCCOc1ccc(C(N)Cc2ccccc2)cc1` (stereo not given), the growth in test [1] is 104%; in [2], 112%; in [3], 92.4%; in [4], 107%; in test [5], 95.5%; in [6], 41%. Besides, the growth in [7] is 93%; in test [8], 90%; in test [9], 75.3%; in test [10], -43.2% (active).
For the compound `CSc1nc(Cl)cc(N2CC2)n1`, the growth in test [1] is 103%; in test [2] it was 108%; in [3] it was 128%; in test [4], 103%; in [5] it was 105%; in [6], 93%. Also, the growth is 126% in test [7], 102% in test [8], 104% in test [9] and 139% in test [10].
In the case of `O=c1[nH]cc(N(CCCl)CCCl)c(=O)[nH]1`, the growth in [1] was 54.2%; in test [2] it was 76.5%; in test [3], 96.6%; in test [4], 103%; in [5], 31.8%; in test [6] it was 2.65% (active). The growth was 53.8% in test [7], 77.5% in test [8], 44.9% in test [9] and 81% in [10].
Consider `O=C(Nc1ccc([As]=[As]c2ccc(NC(=O)c3ccccc3)cc2)cc1)c1ccccc1` (stereo not given), for which the growth in [1] was -71.3% (active); in [2], -85.5% (active); in test [3] it was -76.8% (active); in test [4], -96.7% (active); in [5] it was -30.5% (active); in test [6], -93.1% (active). Moreover, the growth was -75.9% (active) in test [7], -63.2% (active) in test [8], -94.3% (active) in test [9] and -83.4% (active) in [10].
For the compound `COC(=O)CC12CC(NC(=O)c3csc([C@@H](C[C@H](C(C)C)N(C)C(=O)[C@@H](NC(=O)[C@H]4CCCCN4C)C(C)C)OC(C)=O)n3)(C1)C2`, the growth in test [1] is 21.3%; in test [2], 23.1%; in [3], 43%; in test [4], 6.8% (active); in test [5], 7.76% (active); in test [6], 35.7%. In addition, the growth in [7] was 10.8%; in [8], 18%; in test [9], 12%; in test [10], -54.7% (active).
For the compound `COP(=S)(N1CC1)N1CC1`, the growth is 101% in test [1]; 98.6% in [2]; 100% in test [3]; 94.1% in test [4]; 107% in test [5]; 98.6% in test [6]. For the same compound, the growth was 103% in test [7], 133% in test [8], 105% in [9] and 106% in test [10].
